ERp5 inh = blocks human ERp5 reductase activity on insulin; Q15084; ERp5 insulin aggregation, absorbance 650 nm, 90 min; inhibition, % at 9.99 µM; 350,000 tested, 0.05% active; AID 651711;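 active means mean replicate inhibition above about 25%, with every replicate also reaching it, limit read from the data, passing the limit was not always enough; inconclusive means only one of those two criteria met; inactive means neither criterion met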
AI-2 QS mod = modulators of Vibrio harveyi AI-2 quorum sensing system; Vibrio harveyi JMH597 AI-2 luminescence/OD600 ratio, 9 h; active compounds read low; strain lacks LuxN and CqsS sensors; 0 = neutral-control median; activity change, % at 7.5 µM; 300,000 tested, 0.4% active; in the data active means activity change below about -75%, passing the limit was not always enough; inconclusive means no clear call, values can overlap the other calls;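 further: luminescence divided by OD600 gain over 9 h not by final OD600 alone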
Vif imaging = HIV Vif inhibition | 340,000 tested, 0.35% active | HEK293T cells, Vif self-association by quenched fluorescence, imaging, 24 h | inhibition, % at 7.49 µM | AID 602346; in the data active means inhibition above about 50%, passing the limit was not always enough; inconclusive means no clear call, values can overlap the other calls; inactive means below about 31%
PDI turbidity = inhibitors of human protein disulfide isomerase; P07237; PDI insulin aggregation turbidity, A650, 90 min; 350,000 tested, 0.052% active; inhibition, % at 10 µM;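 active means mean inhibition across replicates of 30% or more, whatever share of single replicates reach that level; inconclusive means mean inhibition below 30% while every single replicate reaches 30%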
Target sequence (P07237 whole entry, looked up): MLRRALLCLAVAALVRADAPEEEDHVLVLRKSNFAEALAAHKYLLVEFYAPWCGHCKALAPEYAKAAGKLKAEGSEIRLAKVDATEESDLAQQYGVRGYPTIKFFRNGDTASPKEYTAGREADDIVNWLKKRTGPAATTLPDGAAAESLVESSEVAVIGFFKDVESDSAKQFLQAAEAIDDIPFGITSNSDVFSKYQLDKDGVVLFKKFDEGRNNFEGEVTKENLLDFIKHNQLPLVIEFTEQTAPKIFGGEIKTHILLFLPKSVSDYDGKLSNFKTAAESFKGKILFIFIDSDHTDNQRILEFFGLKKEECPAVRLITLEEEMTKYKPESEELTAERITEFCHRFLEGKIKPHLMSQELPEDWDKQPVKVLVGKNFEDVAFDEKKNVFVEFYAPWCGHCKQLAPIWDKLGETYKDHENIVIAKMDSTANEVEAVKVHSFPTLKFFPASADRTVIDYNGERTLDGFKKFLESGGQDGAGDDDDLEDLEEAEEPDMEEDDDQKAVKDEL
PvdQ inh = blocks Pseudomonas aeruginosa PvdQ acylase activity. purified PvdQ acylase, fluorescence plate reader. inhibition, % at 10 µM. 340,000 tested, 0.063% active. AID 488965; in the data active means inhibition above about 30%, passing the limit was not always enough; inconclusive means no clear call, values can overlap the other calls;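 further: 0% = vehicle neutral wells and 100% = reference inhibitor wells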
JMH597 growth = retest: blocks Vibrio harveyi JMH597 growth; 750 tested, 1% active; OD600 absorbance, 9 h; lacks LuxN and CqsS sensors; AID 2726; growth inhibition, % at 7.5 µM; shares compounds with AI-2 QS mod;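 active means every replicate shows growth inhibition above 50%; inconclusive means at least half, but not all, replicates pass that cutoff; inactive means fewer than half of replicates pass it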
BB721 const-QS lum = retest counter-screen: BB721 constitutive quorum sensing luminescence decrease; Vibrio harveyi BB721 luminescence, 9 h; 750 tested, 95% active; shares compounds with AI-2 QS mod; inhibition, % at 7.5 µM; AID 2727;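 active means inhibition above about 80% in every replicate, not just on average, limit read from the data; inconclusive means at least half of replicates past the limit, but not all; inactive means fewer than half of replicates past the limit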
BB721 growth rt = retest: inhibitors of Vibrio harveyi BB721 growth. 750 tested, 3% active. OD600 absorbance, 9 h. growth inhibition, % at 7.5 µM. shares compounds with AI-2 QS mod;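 active means every replicate shows growth inhibition above 50%; inconclusive means at least half but not all replicates above 50% inhibition; inactive means under half of replicates above 50% inhibition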
JMH597 AI-2 mod = Vibrio harveyi AI-2 signaling luminescence modulation – JMH597 strain, confirmation; shares compounds with AI-2 QS mod; Vibrio harveyi JMH597 AI-2 quorum sensing luminescence, 9 h; luxN and CqsS knockout, AI-2 only; inhibition, % at 7.5 µM; 750 tested, 97% active; AID 2736;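 active means every replicate shows more than 75% inhibition of signal versus neutral control wells; inconclusive means half to three quarters of replicates exceed 75% inhibition; inactive means fewer than half of replicates exceed 75% inhibition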
The depositor's hits bear a star; ? = inconclusive; . = not tested or not shown. This is a sample that favours compounds with a hit; in the whole collection about 0.64% have one here.

SMILES	ERp5 inh	AI-2 QS mod	Vif imaging	PDI turbidity	PvdQ inh	JMH597 growth	BB721 const-QS lum	BB721 growth rt	JMH597 AI-2 mod
Cc1ccc(CNC(=O)Nc2ccccc2)cc1	.	-91*	12	6	-7	-6	97*	4	97*
Cc1ccc(-c2nnc(NC(=O)c3ccc([N+](=O)[O-])o3)o2)c(C)c1	-3	?	-13	-3	-4	.	.	.	.
CCC1(c2ccccc2)NC(=O)N(CC(=O)Nc2cccc(C#N)c2)C1=O (stereo not given)	.	-94*	0	-22	9	18	96*	18	97*
COc1ccc(NC(=O)Nc2ccc3c(c2)[C@@H]2C[C@@H](CC(=O)NCc4ccc5c(c4)OCO5)O[C@H](CO)[C@@H]2O3)cc1	0	.	.	.	.	.	.	.	.
CCc1ccc(C2CC(c3ccc(Cl)cc3)=NNC2=O)cc1 (stereo not given)	.	-82*	-11	5	-3	-8	88*	-22	87*
Cc1nn(CC(=O)Nc2ccc(C(=O)N(C)C)cc2)c(=O)c2ccccc12	.	-90*	-1	3	-4	2	97*	14	98*
CCOC(=O)C1(Cc2cccc(F)c2)CCN(Cc2cnn(CC)c2)CC1	7	4	-7	6	-9	.	.	.	.
CCOC(=O)c1ccc(S(=O)(=O)Nc2ccc3cn[nH]c3c2)cc1	.	-90*	-8	1	4	28	95*	28	97*
CC(C)=CC(=O)Nc1ccc(OCc2ccccc2)cc1	4	-83*	15	-1	-17	-16	94*	-5	96*
COc1ccc(CNC(=O)Oc2ccccc2)cc1Cl	.	-80*	13	6	-18	14	97*	36	97*
Cc1ccc(CNC(=O)Nc2ccc(Cl)cc2)cc1	-11	-83*	-8	6	-13	-22	86*	-21	90*
Cc1ccsc1/C=N/NC(=O)c1ccncc1	2	8	8	1	-9	.	.	.	.
COc1ccc2c3c(n(C)c2c1)[C@H](CO)N(C(=O)Nc1ccc(F)cc1)CC31CCN(C)CC1	-3	.	.	.	.	.	.	.	.
N#C[C@@H]1[C@H](c2ccccc2C2=CCCC2)[C@@H](CO)N1C(=O)CN1CCOCC1	1	.	.	.	.	.	.	.	.
N#CC(C(=O)NCCc1ccccc1)c1nc2ccccc2nc1N1CCCCC1 (stereo not given)	.	19	10	11	3	.	.	.	.
O=C(Cc1ccc(Cl)cc1)N/N=C/c1cccc(O)c1	3	-95*	8	5	-15	12	97*	1	98*
CN(C)c1cc[n+](CC(=O)Nc2ccc(Cl)c([N+](=O)[O-])c2)cc1	2	-87*	1	13	-18	4	96*	-5	97*
O=C(O)c1cccnc1Sc1ccc(Br)cc1	1	-84*	1	4	-7	20	97*	44	97*
Cc1ccc(NC(=O)CNC(=O)c2ccc(Br)o2)nc1	2	?	-2	-3	0	.	.	.	.
CN(C)S(=O)(=O)c1ccc(C(=O)OCC(=O)c2ccc3c(c2)NC(=O)CO3)cc1	-4	-95*	-7	-2	5	-10	?	-8	85*
COCCSc1nnc(NS(=O)(=O)c2ccc(C)cc2)s1	9	31	-1	6	0	.	.	.	.
COc1ccc(C(=O)O/N=C(\N)Cc2ccc(Cl)cc2)cc1OC	.	26	2	0	-1	.	.	.	.
COc1ccc(NC(=O)CSCC(=O)N(C)CC(=O)Nc2ccc(Cl)c(C(F)(F)F)c2)cc1	10	-80*	-19	3	-10	24	89*	-18	91*
CN(C)C(=O)COc1ncnc2sc(-c3ccccc3)cc12	-3	-84*	-9	5	-6	15	94*	13	97*
CC(=O)c1cccc(NC(=O)COC(=O)c2n[nH]c3ccccc23)c1	2	-81*	2	-3	-15	11	95*	-3	97*
SMILES	ERp5 inh	AI-2 QS mod	Vif imaging	PDI turbidity	PvdQ inh	JMH597 growth	BB721 const-QS lum	BB721 growth rt	JMH597 AI-2 mod
CCc1ccc2nc(NC(=O)CSCc3c(C)noc3C)sc2c1	.	-90*	-3	1	6	11	94*	-109	96*
C/C(=N\NC(=O)CNC(=O)c1ccc(F)cc1)c1ccco1	3	13	73*	-2	7	.	.	.	.
CSCCC1NC(=O)N(CC(=O)Nc2ccc(N3CCCCC3)cc2)C1=O (stereo not given)	.	-82*	.	-3	-13	-2	91*	-11	95*
CCOc1ccc(C(=O)/C=C/c2ccc(SC)cc2)cc1	3	-12	-11	-6	-10	.	.	.	.
C=CCOc1c(CNc2ccc(C(=O)O)cc2)cccc1OCC	.	-89*	2	14	-7	5	95*	-2	98*
Cc1cccc(OCCC(=O)Nc2ccc(F)c(Cl)c2)c1	-3	-86*	3	-11	2	23	94*	32	95*
CCCCNS(=O)(=O)c1ccc(OC)c(Cl)c1Cl	.	14	0	-8	10	.	.	.	.
O=C(Cc1ccc(Cl)cc1)N/N=C/c1ccncc1	3	-81*	3	-2	-16	-25	92*	6	92*
O=C(C[C@@H]1C[C@H]2c3cc(NC(=O)NC4CCCCC4)ccc3O[C@H]2[C@H](CO)O1)NCC1CC1	1	.	.	.	.	.	.	.	.
O=C(NCCc1nc(-c2ccccc2Cl)no1)c1ccccc1	.	18	11	6	1	.	.	.	.
O=C(CN1C(=O)c2ccccc2C1=O)Nc1ccc(-c2nc3ccccc3o2)cc1	.	-92*	15	-2	-5	-33	87*	-38	93*
Cc1ccc(S(=O)(=O)/C=C/c2ccccc2)cc1	-5	-85*	3	3	-8	19	93*	-37	100*
COc1cc(/C=C/C(=O)OCC(=O)N2CCCc3ccccc32)ccc1OCC#N	-6	.	.	-3	5	.	.	.	.
Cc1ccc(/C=C/C(=O)c2ccc(O)cc2)cc1	-5	-94*	10	?	-5	-7	97*	-22	98*
CCCOc1ccc(OCCSc2nnc(N)s2)cc1	.	26	-13	-9	-5	.	.	.	.
Cc1ccc(CONC(=O)c2ccc([N+](=O)[O-])cc2)cc1	-7	.	13	-6	2	.	.	.	.
COc1ccc(CNc2oc(-c3ccccc3)nc2C#N)cc1	-8	-95*	4	.	-1	22	98*	-5	99*
CC(C)c1nnc(NC(=O)CCN2C(=O)c3ccccc3C2=O)s1	.	-83*	-3	4	-6	-9	95*	5	96*

From PubChem BioAssay
